Experimental data: PubChem BioAssay AID837 (The Scripps Research Institute Molecular Screening Center, 2007)
Activity calls are given as the source filed them.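 The calls were made as follows: active = relative FRET score above 0.01, or acceptor fluorescence over 30% below the sample-well median; inactive = the rest.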

Target: Protein Rev (Human immunodeficiency virus type 1 group M subtype B (isolate WMJ22)) (UniProt P05866)
Experiment: HIV-1 Rev-RRE binding inhibitors, retest, confirmation, biochemical, FRET, acceptor and relative FRET calls (AID 837);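 also: relative FRET combines rise in Cy5 acceptor with fall in fluorescein donor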
Details: Fl-Rev peptide / Cy5-RRE RNA FRET, 1536-well; at 8 µM

Protein Rev (Human immunodeficiency virus type 1 group M subtype B (isolate WMJ22)), sequence (P05866 whole entry, looked up): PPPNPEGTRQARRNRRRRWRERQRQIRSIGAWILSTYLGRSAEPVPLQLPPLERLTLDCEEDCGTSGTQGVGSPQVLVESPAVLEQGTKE

| Structure (SMILES) | outcome |
| --- | --- |
| CC1CC(C)CN(Cc2nc(N)nc(Nc3ccccc3)n2)C1 (stereo unspecified) | inactive |
| CCCCCCCCNc1ncnc2ccccc12 | inactive |
| c1ccc(COc2ccc(OCCCN3CCCCC3)cc2)cc1 | inactive |
| CC1=NN(c2ccccc2)C(=O)C1N=Nc1ccc(N)cc1 (stereo unspecified) | active; fluoresces like the acceptor |
| O=C(CN1C2=NCCN2c2ccccc21)c1ccc(Br)cc1 | active |
| COc1cccc(Nc2nc(N)nc(-c3oc4ccccc4c3C)n2)c1 | active |
| OC(COc1ccc2cc(Br)ccc2c1)CN1CCCC1 (stereo unspecified) | inactive |
| COc1ccc(/C=C/c2cc(-c3ccc(C)cc3)o[n+]2C)cc1 | active |
| CCN(CC)CCn1c(=N)n(CCOc2ccccc2)c2ccccc21 | inactive |
| Cc1ccc(C2C3=C(NCCN=C3c3ccccc3)C(=O)N2c2ccccc2)cc1 (stereo unspecified) | inactive |
| N#Cc1c(NCCN)nc(-c2ccco2)c2c1CCCC2 | inactive |
| CCOC(=O)Cn1c(=N)n(Cc2ccccc2)c2ccccc21 | inactive |
| CCCCCCC1CC(CSC(=N)N)OC1=O (stereo unspecified) | inactive |
| Nc1cccc2nc3ccccc3cc12 | inactive |
| CCN(CC)CCCNC(=O)c1cc(-c2ccc(Cl)cc2)on1 | inactive |
| Cc1nc(Nc2ccc(F)cc2)[nH]c(=O)c1CCC(C)C | inactive |
| CC(=Nc1ccc(C)cc1)c1sc2ccccc2c1O | inactive |
| C=CCn1c(=N)n(CC(O)COc2ccc(OC)cc2)c2ccccc21 (stereo unspecified) | inactive |
| OC(CNC1CCCC1)COc1c(F)cc(Br)cc1F (stereo unspecified) | inactive |
| CCCCOC(=O)Cn1c(=N)n(CCN(CC)CC)c2ccccc21 | inactive |
| Cn1nc(SCC(=O)O)sc1=S | inactive |
